Results on 30 compounds are retold here after PubChem BioAssay (NCATS).

Records with an inconclusive call do not appear. Calls of active or inactive are those of the source. Calls follow the shape of the dose curve; as a rule, active = well fitted cell-killing curve with a large enough effect; inconclusive = small, poorly fitted or top-dose-only effect, or effect the other way; inactive = no such curve, though single readings can be large or run the other way.
Potency is read from the fitted curve at half-maximal effect.

This test in a line: Quantitative High-Throughput drug screen in 47 multiple myeloma cell lines against the NCATS MIPE library collection: JJN3_DSMZ cell viability assay (AID 1918966; also: nearly all actives have a fitted effect of over 50% in size). The settings on record: JJN3 myeloma cells viability, CellTiter-Glo ATP, 48 h; series mostly up to 45.8 µM. Put shortly: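 CellTiter-Glo ATP luminescence gave viability after 48 h compound treatment at 37C of 500 multiple myeloma cells per well. Normalisation used DMSO-only wells as 100% and media-only wells as 0% viability; primary qHTS of approved and investigational drugs.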
As for `Cc1ccc(C(N)=O)cc1Nc1nccc(-c2cn(C(C)C)c3cnccc23)n1`, the Potency is 4.69 µM (active).
As for `N#CCNC(=O)c1ccc(-c2ccnc(Nc3ccc(N4CCOCC4)cc3)n2)cc1`, the figure is 13.2 µM (active).
Turning to `c1ccc2c(CCNc3ccc(Nc4ccncc4)cc3)c[nH]c2c1`, the Potency was 20.9 µM (active).
Under `C#Cc1cccc(Nc2ncnc3cc(OC)c(OCCCCCCC(=O)NO)cc23)c1` stands 0.132 µM (active); under `C[C@@H](Oc1cc(-n2cnc3ccc(CN4CCN(C)CC4)cc32)sc1C(N)=O)c1ccccc1C(F)(F)F`, 18.7 µM (active).
As for `CN(c1ncccc1CNc1nc(Nc2ccc3c(c2)CC(=O)N3)ncc1C(F)(F)F)S(C)(=O)=O`, the figure is 2.64 µM (active).
For the compound `CCN(CC)CCCCNc1ncc2cc(-c3cc(OC)cc(OC)c3)c(NC(=O)NC(C)(C)C)nc2n1`, the Potency is 20.9 µM (active).
For `Cc1ccc(NC(=O)C2(c3ccc4c(c3)OC(F)(F)O4)CC2)nc1-c1cccc(C(=O)O)c1`, the Potency is 0.148 µM (active).
With `CCCCN1CCC(CNC(=O)c2c3n(c4ccccc24)CCCO3)CC1`, the Potency was 2.09 µM (active).
Under `Fc1cc(-c2cccc3ncc(-c4cnn(C5CCNCC5)c4)nc23)cc(F)c1CN1CCOCC1` stands 16.6 µM (active); under `CCCn1c(=O)c2[nH]c(-c3cnn(Cc4cccc(C(F)(F)F)c4)c3)nc2n(CC)c1=O`, 5.9 µM (active).
As for `O=C(CCCCCCNC(=O)c1cnc(N(c2ccccc2)c2ccccc2)nc1)NO`, the figure is 4.18 µM (active).
For the compound `O=C(CCCCCCC(=O)Nc1ccc([C@H]2O[C@@H](CSc3nc(-c4ccccc4)c(-c4ccccc4)o3)C[C@@H](c3ccc(CO)cc3)O2)cc1)NO`, the Potency is 13.2 µM (active).
In the case of `COc1ccc(OC)c(-c2nnc3ccc(-c4ccc(OC)c(O[C@@H]5CCOC5)c4)nn23)c1`, the Potency is 16.6 µM (active).
Under `COc1cc(C(C)C)c2c(c1)S(=O)(=O)N(COc1cc(=O)n3cccc(OCCN4CCCCC4)c3n1)C2=O` stands 5.26 µM (active); under `C[C@@H](Oc1cc(-c2cnn(C3CCNCC3)c2)cnc1N)c1c(Cl)ccc(F)c1Cl`, 8.33 µM (active).
Regarding `CCN1CCN(CC(=O)Nc2ccc(-c3cccc4c(=O)cc(N5CCOCC5)oc34)c3sc4ccccc4c23)CC1`, the Potency is 3.72 µM (active).
As to `OCc1ccc(-c2ccc(-c3ccc(CO)s3)o2)s1`, the Potency was 16.6 µM (active).
As for `O=C(c1ccc(Nc2nccc(-c3cc4ccccc4s3)n2)cc1)N1CCC(N2CCCC2)CC1`, the figure is 16.6 µM (active).
As for `O=C(Nc1cn[nH]c1-c1nc2ccc(CN3CCOCC3)cc2[nH]1)NC1CC1`, the figure is 1.87 µM (active); as for `CC(C)c1ccc(Cn2ccc3c4c(N)nc(NC5CC5)nc4ccc32)cc1`, 8.33 µM (active).
As for `Cc1cn(-c2cc(NC(=O)c3ccc(C)c(Nc4nccc(-c5cccnc5)n4)c3)cc(C(F)(F)F)c2)cn1`, the figure is 18.7 µM (active); as for `COc1cc2c(cc1-c1c(C)noc1C)ncc1[nH]c(=O)n([C@H](C)c3ccccn3)c12`, 6.62 µM (active).
Consider `OCCCNc1cc(-c2ccnc(Nc3cccc(Cl)c3)n2)ccn1`, for which the Potency is 0.0935 µM (active).
Under `CC(C)(C)OC(=O)Nc1ccc(-c2cc(C(=O)NCCCCCCC(=O)NO)no2)cc1` stands 2.35 µM (active); under `C[C@H]1C[C@@H]2[C@@H]([C@@H](O)C[C@@]3(C)[C@H]2CC[C@]3(O)C(=O)CO)[C@@]2(C)C=CC(=O)C=C12`, “inactive”.
As for `NC(=O)Nc1cc(-c2cccc(F)c2)sc1C(=O)N[C@H]1CCCNC1`, the figure is 1.32 µM (active).
Regarding `Nc1nccc(Oc2ccc(NC(=O)c3c[nH]cc(-c4ccc(F)cc4)c3=O)cc2F)c1Cl`, the Potency was 20.9 µM (active).
Under `COc1cc2c(Oc3ccc(NC(=O)C4(C(=O)Nc5ccc(F)cc5)CC4)cc3F)ccnc2cc1OCCCN1CCOCC1` stands 16.6 µM (active); under `O=C(Cc1ccc(-c2ccc(OCCN3CCOCC3)cc2)cn1)NCc1ccccc1`, 0.132 µM (active).
